High-throughput results as filed in PubChem.
An excerpt weighted towards active compounds, which were near 4.8% of everything screened.
SMARCA2 activ: SMARCA2 (BRM) function activators, primary screen, cell-based, luminescence, high throughput | MG213 cells, MMTV-luciferase reporter, dexamethasone, overnight | activation, % at 9.1 µM | 370,000 compounds, 1% hits; in the data active = activation above about 7.8%
DAX1 inh-1: DAX1 (NR0B1) inhibitors on StAR promoter, primary screen, cell-based, luminescence, SF-1 (NR5A1), full-length DAX-1; HEK293T StAR-luciferase reporter, SF-1/DAX-1 repression relief; 370,000 compounds, 1.1% hits; inhibition, % at 6.8 µM;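 active = inhibition above the mean over all tested compounds plus 3 SD, cut at about 3.6% in these data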;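 note: higher inhibition means more luminescence from relief of DAX-1 repression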
hcDAF-12 act: H. contortus DAF-12 nuclear receptor activators, primary screen, cell-based, luminescence, HEK293, lit1-tk-luc reporter; HEK293 hcDAF-12 lit1-tk-luc reporter; 0% DMSO, 100% Δ7-dafachronic acid; activation, % at 6.8 µM; 370,000 compounds, 1.4% hits; AID 652067, 2013;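 active = activation above the mean of all tested compounds plus 3 SD, cut at about 5.5% in these data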
DAX1 inh-2: DAX1 (NR0B1) inhibitors, primary screen, cell-based, HEK293, Gal4-DAX1, luciferase luminescence | Nuclear receptor subfamily 0 group B member 1 (Homo sapiens), P51843 | HEK293 Gal4-DAX1 luciferase reporter | inhibition, % at 6.75 µM | 340,000 compounds, 0.99% hits;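 active = inhibition above the mean over all tested compounds plus 3 SD, cut at about 4.2% in these data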;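 note: inhibition shows as a rise in luminescence from relieved DAX1 repression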
Target sequence (P51843 207-470 limits assumed): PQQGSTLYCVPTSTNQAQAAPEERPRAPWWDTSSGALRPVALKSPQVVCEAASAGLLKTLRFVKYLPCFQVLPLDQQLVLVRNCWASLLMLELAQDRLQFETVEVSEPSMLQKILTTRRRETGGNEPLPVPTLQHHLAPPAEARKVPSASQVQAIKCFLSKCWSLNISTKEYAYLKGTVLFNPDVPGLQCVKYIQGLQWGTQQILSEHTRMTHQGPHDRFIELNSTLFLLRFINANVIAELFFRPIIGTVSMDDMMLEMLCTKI
ssDAF12 agonist: S. stercoralis DAF-12 nuclear receptor activators, primary screen, cell-based, luminescence, HEK293, GRIP1 co-expression, lit1-tk-luc; AID 652126, 2013; activation, % at 6.8 µM; HEK293 ssDAF-12/GRIP1 lit1-tk-luc reporter; % of 3 µM dafachronic acid response; 370,000 compounds, 1% hits;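 active = activation above the mean over all tested compounds plus 3 SD, cut at about 0.9% in these data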
hgDAF12 agonist: H. glycines DAF-12 receptor agonists, primary screen, cell-based, luminescence, HEK293, GAL4 fusion, UAS-luciferase. Nuclear hormone receptor DAF-12 (Heterodera glycines), GAL4 fusion. HEK293 GAL4-hgDAF12 UAS-luciferase reporter, agonist luminescence; normalized to butyrate control. activation, % at 6.8 µM. 370,000 compounds, 1.8% hits;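 active = activation above a cutoff set at the mean of all screened compounds plus 3 SD, cut at about 10% in these data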
SMARCA2 conf: SMARCA2 (BRM) function activators, confirmation, cell-based, luminescence, triplicate; MG213 cells, MMTV-luciferase with dexamethasone, overnight; MG213 cells expressing E1A, Rb sequestered; DMSO wells 0%, reference activator 100%; AID 652260, 2013; activation, % at 9.1 µM; 3,500 compounds, 30% hits; shares compounds with SMARCA2 activ;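 active = activation above its plate's cutoff, the mean activation of tested wells plus 3 SD, cut at about 7.9% in these data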
GAL4-VP16 Luc: GAL4-VP16 luciferase reporter activation, counter-screen for SMARCA2 (BRM) activator project, cell-based, pG5luc, luminescence, high throughput. shares compounds with SMARCA2 activ. HEK293 GAL4-VP16 pG5luc reporter; scaled: DMSO wells 0%, SAHA wells 100%. activation, % at 9.1 µM. 3,500 compounds, 41% hits. AID 686939, 2013;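 active = activation above the solvent-only control well mean plus 3 SD, averaged across control plates, cut at about 5.2% in these data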
Each line names hits and unclear results; the compound was inactive in the other large screens (follow-up assays come after a bar, where shown).

O=C(CCn1c(=O)sc2ccccc21)Nc1nccs1	SMARCA2 activ 8.3 | SMARCA2 conf inactive | GAL4-VP16 Luc 7.7
O=C(Cn1sc2ccccc2c1=O)Nc1ccc(F)cc1	SMARCA2 activ 9.2 | SMARCA2 conf 10.7 | GAL4-VP16 Luc inactive
Cc1nccn1CC(=O)c1ccccc1	none
CN1CCc2c(sc(NC(=O)c3ccc([N+](=O)[O-])o3)c2C(N)=O)C1	none
O=[N+]([O-])c1cccc(C2=Nn3c(nnc3-c3ccccc3)SC2)c1	none (no result: DAX1 inh-2)
O=C(N/N=C/c1ccc(OCc2ccccc2)cc1)c1cccs1	none
CNc1nc(N)c([N+](=O)[O-])c(Nc2cccc(Cl)c2)n1	SMARCA2 activ 8.3 (no result: DAX1 inh-2) | SMARCA2 conf inactive | GAL4-VP16 Luc inactive
COc1ccccc1NS(=O)(=O)c1cc(NC(=O)c2ccccc2C)ccc1N1CCOCC1	none
Cc1ccc(NS(=O)(=O)c2c(C)nc3sccn3c2=O)cc1C	SMARCA2 activ 9.6 | SMARCA2 conf inactive | GAL4-VP16 Luc inactive
Cc1ccc(NC(=O)c2ncc(Cl)c(Cl)c2Cl)cc1C	SMARCA2 activ 8.2, hcDAF-12 act 5.9 | SMARCA2 conf inactive | GAL4-VP16 Luc 9.5
O=C(CSc1nc2ccccc2s1)N/N=C/c1ccco1	SMARCA2 activ 8.8 | SMARCA2 conf 8.9 | GAL4-VP16 Luc inactive
CC(=O)COC(=O)c1ccc2noc(-c3ccccc3)c2c1	none
Cc1ccc(S(=O)(=O)NN=CC2(c3ccccc3)CC2)cc1	SMARCA2 activ 9.8 | SMARCA2 conf inactive | GAL4-VP16 Luc inactive
CC(=O)c1cccc(NC(=S)NC(=O)c2ccc(Cl)cc2)c1	none
CCN1CCCCC(NC(=O)COCc2ccccc2)C1=O (configuration not stated)	none (no result: DAX1 inh-2)
COc1ccc(OC)c(/C=C/c2ccc3cccc(O)c3n2)c1	SMARCA2 activ 9.1 | SMARCA2 conf inactive | GAL4-VP16 Luc 13.3
COCc1cc(C)nc(N/N=C/c2ccc(Cl)c(Cl)c2)c1C#N	SMARCA2 activ 8.3 | SMARCA2 conf inactive | GAL4-VP16 Luc inactive
CCOC(=O)c1cnc2c(N=Nc3cccc(Cl)c3)c(N)nn2c1N	none (no result: DAX1 inh-2)
O=C(CCc1nnc(CCCc2ccccc2)o1)NCCCC1CCCC1	SMARCA2 activ 9.7, hgDAF12 agonist 11 | SMARCA2 conf inactive | GAL4-VP16 Luc 6.5
CCCC/C(=N\NC(=O)c1ccc(Br)o1)c1ccccc1	none
CN(C(=O)c1ccco1)c1nc(-c2ccc(F)cc2)cs1	SMARCA2 activ 9.3, DAX1 inh-2 5.2 | SMARCA2 conf 8.0 | GAL4-VP16 Luc 7.6
COCCCNC(=O)C[C@H]1C[C@@]2(C(=O)OC)C(=C[C@H](COCc3ccccc3)O[C@@H]2C)N(Cc2ccc3c(c2)OCO3)C1=O	none (no result: DAX1 inh-2)
COc1ccc(C2=Nn3c(nnc3C3CCCCC3)SC2)cc1OC	SMARCA2 activ 14 | SMARCA2 conf 14 | GAL4-VP16 Luc 7.3
CCC(C(=O)Nc1ccccc1N1CCCC1)c1cccc(Cl)c1 (configuration not stated)	none (no result: DAX1 inh-2)
Cc1ccc(CN(C)C(=O)C2CCN(C(=O)Nc3ccccc3)CC2)o1	none
Cc1cc(C)nc(N2CCC(C(=O)NC3CCCCCC3)CC2)n1	none
Cc1ccc(OCC(=O)Nc2ccc3c(c2)CCC3)c([N+](=O)[O-])n1	none
CCOC(=O)Nc1ccc(NC(=O)c2ccccc2F)cc1	SMARCA2 activ 9.0 | SMARCA2 conf 9.5 | GAL4-VP16 Luc 8.5
Cc1cc(N2CCN(CC(C)(C)O)C[C@H]2C)ccc1N1CCN(Cc2ccccc2)[C@@H](C)C1	none (no result: DAX1 inh-2)
COc1ccc(C2=Nn3c(nnc3-c3ccccc3F)SC2)cc1OC1CCCC1	SMARCA2 activ 17 | SMARCA2 conf 30 | GAL4-VP16 Luc 20
Clc1cccc(/C=N/Nc2nc(Cl)nc3ccccc23)c1	SMARCA2 activ 11, hcDAF-12 act 6.6 | SMARCA2 conf 11 | GAL4-VP16 Luc 11
CNC12CCc3cc(OC)c(OC)c(c31)-c1cc3c(cc1C2)OCO3 (configuration not stated)	none (no result: DAX1 inh-2)
CC1(c2ccncc2)Nc2ccccc2-c2nc3ccccc3n21 (configuration not stated)	SMARCA2 activ 9.1, hgDAF12 agonist 12 | SMARCA2 conf inactive | GAL4-VP16 Luc inactive
O=C(/C=C/c1ccc(Cl)cc1Cl)N1CCc2ccccc21	SMARCA2 activ 8.7, hgDAF12 agonist 13 | SMARCA2 conf 8.3 | GAL4-VP16 Luc 8.6
COc1ccccc1C(=O)Nc1ccc2nc3n(c(=O)c2c1)CCCC3	none
Cc1cccc(C)c1-n1nnnc1C1c2ccccc2C(=O)N1CCc1ccccc1F (configuration not stated)	none (no result: DAX1 inh-2)
C/C(=N\NC(=S)NCc1ccccc1)c1cccs1	SMARCA2 activ 8.1 | SMARCA2 conf inactive | GAL4-VP16 Luc inactive
CCc1ccc2[nH]c(=O)c(CN(Cc3nnnn3C3CCCC3)C3CCCCC3)cc2c1	SMARCA2 activ 8.3 | SMARCA2 conf inactive | GAL4-VP16 Luc 5.8
O=C(c1ccc2nc(N3CCOCC3)sc2c1)N1CCCC1	none
C=CCN1C(=O)/C(=C/c2ccc(OC)cc2)S/C1=N/c1nccs1	SMARCA2 activ 10 | SMARCA2 conf inactive | GAL4-VP16 Luc inactive
CC(=O)Nc1ccc(Sc2ncccc2C(=O)Nc2ccc(OC(F)(F)F)cc2)cn1	none
O=C(NC1CCCCN(Cc2cccc(Cl)c2)C1=O)c1cccc([N+](=O)[O-])c1 (configuration not stated)	none (no result: DAX1 inh-2)
COc1ccc(C2NC(=O)NC(C)=C2C(=O)OCc2ccccc2)cc1 (configuration not stated)	SMARCA2 activ 13.6 | SMARCA2 conf inactive | GAL4-VP16 Luc inactive
